# PubChem BioAssay AID493170 (National Center for Advancing Translational Sciences (NCATS), 2011)
# Records with an inconclusive call do not appear. A call without a number means that no potency is given here. Activity calls are given as the source filed them. Calls come from the whole dose curve; as a rule, active = well fitted inhibition curve with a large enough effect; inconclusive = small, poorly fitted or top-dose-only effect, or effect the other way; inactive = flat fitted curve, though single readings scatter.
# Target: Ubiquitin carboxyl-terminal hydrolase 2 (Homo sapiens) (UniProt O75604)
# Sequence (O75604 whole entry, looked up): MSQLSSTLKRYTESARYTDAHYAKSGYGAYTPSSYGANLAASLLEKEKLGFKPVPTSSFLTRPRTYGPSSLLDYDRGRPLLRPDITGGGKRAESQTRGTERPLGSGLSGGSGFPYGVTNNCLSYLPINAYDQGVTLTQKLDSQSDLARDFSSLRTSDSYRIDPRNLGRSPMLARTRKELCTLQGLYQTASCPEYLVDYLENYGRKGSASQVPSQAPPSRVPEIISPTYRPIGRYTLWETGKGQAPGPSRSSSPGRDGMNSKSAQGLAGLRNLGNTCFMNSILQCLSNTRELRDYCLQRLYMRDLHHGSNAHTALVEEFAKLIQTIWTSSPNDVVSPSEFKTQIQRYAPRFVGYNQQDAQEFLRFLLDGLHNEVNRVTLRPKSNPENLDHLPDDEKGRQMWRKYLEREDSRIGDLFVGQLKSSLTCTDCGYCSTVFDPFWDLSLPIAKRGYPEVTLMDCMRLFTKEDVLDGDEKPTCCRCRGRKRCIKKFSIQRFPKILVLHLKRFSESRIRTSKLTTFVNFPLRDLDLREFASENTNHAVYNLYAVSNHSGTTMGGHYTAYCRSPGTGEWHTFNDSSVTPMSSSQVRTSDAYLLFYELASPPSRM
# Assay: Ub-rhodamine 110 based assay for inhibitors Ubiquitin-specific Protease USP2a; note: nearly all actives have a fitted effect of over 50% in size
# Details: USP2a Ub-rhodamine110 cleavage, fluorescence; series mostly up to 38.3 µM
# How it was run: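 5 nM USP2a preincubated with compounds for 30 min at RT in 20 mM Tris-HCl pH 8.0, 2 mM CaCl2, 2 mM beta-mercaptoethanol, 0.05% CHAPS. Cleavage of 150 nM Ub-rhodamine 110 read kinetically (Ex 485/Em 531) for 7 min.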
# Potency is the fitted concentration of half-maximal effect.
row,SMILES,Potency
1,COc1ccc(NC(=O)CSc2ncccc2C(=O)OC(C)C)cc1OC,inactive
2,O=C(Nc1nc(-c2ccco2)c(-c2ccco2)s1)C1CC(=O)N(c2ccc3c(c2)OCCO3)C1 (centres undefined),2.51 µM (active)
3,Nc1c(C(=O)Nc2ccc(Cl)cc2)oc2ccccc12,inactive
4,O=C1c2ccccc2C(=O)N1CCC1=CCCCC1,inactive
5,N#Cc1c(-c2cccs2)nc(SCc2ccc(Cl)cc2)[nH]c1=O,10 µM (active)
6,CC(C)c1ccc(CCNC(=O)c2ccc([N+](=O)[O-])cc2)cc1,inactive
7,CC(C)CC(=O)NC(=S)Nc1nc(-c2ccc(Cl)cc2)cs1,inactive
8,COc1cc(OC)cc(-c2c(C#Cc3ccsc3)c3cc(-c4ccc(OC)c(OC)c4)ccc3n2C)c1,inactive
9,C[C@@H]1CN([C@@H](C)CO)C(=O)c2cc(NC(=O)CCC(F)(F)F)ccc2O[C@H]1CN(C)S(=O)(=O)c1ccc(Cl)cc1,inactive
10,CCc1ccc([C@@H]2CC=C(C(=O)O)[C@H](c3ccc(C(C)(C)C)cc3)N2S(=O)(=O)c2ccc(C)cc2)cc1,10 µM (active)
11,COc1ccc(-c2noc(CSc3nnc(Cc4ccccc4)n3-c3ccc(Cl)cc3)n2)cc1,inactive
12,O=C(N/N=C1\CC(c2ccccc2)Oc2ccccc21)c1ccc(O)cc1 (centres undefined),inactive
13,Cc1ccc(S(=O)(=O)Nc2ccc(N3CCOCC3)cc2)cc1,inactive
14,O=C(NC12CC3CC(CC(C3)C1)C2)C1=COCCO1,inactive
15,CCOc1ccccc1C(=O)NC1CC2CCCC(C1)N2C1CC1 (centres undefined),inactive
16,CCOC(=O)C(=O)Nc1nc(-c2ccc3c(c2)CCN3C(=O)C2CC2)c(C)s1,inactive
17,O=C(NC1CCCC1)C1C2C=CC(C2)C1C(=O)N1CCOCC1 (centres undefined),inactive
18,COc1ccc(Cl)cc1S(=O)(=O)Nc1cccc(C(=O)O)c1,inactive
19,CCOC(=O)C1CCCN(CC(=O)Nc2c(C(=O)OC)[nH]c3ccc(C)cc23)C1 (centres undefined),inactive
20,C[C@H](CO)N1C[C@H](C)[C@@H](CN(C)S(=O)(=O)c2cn(C)cn2)Oc2ccc(NC(=O)Cn3cnnn3)cc2C1=O,inactive

row,SMILES,Potency
1,O=C(Nc1ccc2c(c1)OCO2)NC1(C(F)(F)F)Oc2ccccc2O1,inactive
2,CCOc1ccc(-c2ccc(/C=C3/C(=N)N4C(C)=CSC4=NC3=O)o2)c([N+](=O)[O-])c1,7.94 µM (active)
3,O=C(OCC1OC(n2ncc(=O)[nH]c2=O)C(OC(=O)c2ccccc2)C1OC(=O)c1ccccc1)c1ccccc1 (centres undefined),4.47 µM (active)
4,CCCCc1ccc(/C=C2/C(=O)ON=C2c2ccccc2)s1,inactive
5,Cc1cccc(N2CCN(C(=O)CCc3nc4ccccc4[nH]3)CC2C)c1 (centres undefined),inactive
6,Cc1cc(N2CCC(C(=O)NC3CC3)CC2)nc(-c2ccccc2)n1,inactive
7,Cn1c(=O)[nH]c(=O)c2c1nc(NCc1ccccc1)n2CCCc1ccccc1,inactive
8,COc1ccc(-c2nnn(CC(=O)N3CCOCC3)n2)cc1,inactive
9,CCOC(=O)C1CCN(CC(O)COc2ccc(C(C)(C)C)cc2)CC1 (centres undefined),inactive
10,CCn1nc(C(=O)N[C@@H](CCSC)c2nc3ccccc3[nH]2)c2ccccc2c1=O,inactive
11,CC(C)C(=O)N=c1sc2cc(F)cc(F)c2n1C,inactive
12,COc1ccc(NC(=O)C2CC(=O)OC2c2ccccc2)cc1 (centres undefined),inactive
13,O=C(CSc1nc2ccccc2c(=O)n1CC1CCCO1)NCc1ccccc1 (centres undefined),inactive
14,CCOc1ccc(C=NNc2ccc(S(=O)(=O)Nc3ccccc3C(=O)O)cc2[N+](=O)[O-])cc1,2.82 µM (active)
15,COc1ccc(-c2nc(Cn3c(SCc4ccc(F)cc4)nc4ccncc43)c(C)o2)cc1OC,inactive
16,N#CCc1ccc(NC(=O)/C=C/c2ccc([N+](=O)[O-])o2)cc1,10 µM (active)
17,COc1ccc(NC(=O)CSc2nc3sc(C)cc3c(=O)n2C)c(OC)c1,inactive
18,CC1CCN(c2ccc3c(c2)S(=O)(=O)c2cccc(C(=O)NC4CC4)c2C3=O)CC1,inactive
19,CC1=CC(C)(C)N(C(=O)c2ccccc2)c2ccccc21,inactive
